Source: PubChem BioAssay (National Center for Advancing Translational Sciences (NCATS))
Pf growth 48h = inhibits P. falciparum growth in the first generation, 48 h; 5.9% of 310,000 active; P. falciparum luciferase growth in erythrocytes, 48 h; Potency, µM (doses to about 28.7 µM), inactives show at the top dose activity change, negative = inhibition, most hits filed as inhibitors; AID 504832; further: potency means the concentration at half of the fitted maximal effect; on the % scale 0 is the no-effect control and ±100 the full control effect
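Luciferase-expressing P. falciparum in infected erythrocytes (2% hematocrit, 0.1% parasitemia final) in RPMI 1640/0.5% Albumax were exposed to compound for 48 hours at 37 C, 5% CO2; growth read as luminescence.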
Cycloheximide cs = counter-screen hit for Shiga toxin inhibitors, cycloheximide; max response, %; cell reporter, cycloheximide protein synthesis inhibition counterscreen; 12% of 300,000 active; in the data active means max response mostly above about 13%, no sharp cut-off; inactive means mostly below about 14%; further: read at 38.3 µM for the half of the compounds with a filed dose; 0% is about no effect
HCMV antiviral = inhibitors of human cytomegalovirus; HFF cells, HCMV-luciferase reporter, 72 h; hits give low values; activity change, negative = inhibition, % at 57.5 µM; 4.5% of 410,000 active; in the data active means activity change below about -60%; inconclusive means no clear call, values can overlap the other calls; inactive means above about -39%; further: on the % scale 0 is the no-effect control and ±100 the full control effect
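Compounds were evaluated in HFFs infected with an HCMV luciferase reporter virus (MOI 1 PFU/cell). Luciferase in lysates collected 72 h post infection served as the replication measure.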
HCV inh = inhibitors of hepatitis C virus infection. AID 651820. 3.4% of 340,000 active. Huh7.5.1 HCVcc-Cre infection, luciferase reporter, 44 h. Potency, µM (top dose mostly 41.8 µM), for the others: at the top dose activity change, negative = inhibition, usual class: inhibitors; further: potency means the concentration at half of the fitted maximal effect; on the % scale 0 is the no-effect control and ±100 the full control effect
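Compounds are dispensed onto cells plated 4 h earlier at 1,000 per well, with HCVcc-Cre virus (about 0.5 moi) added next. Following 44 h of culture, luminescent signal is measured for 15 sec after 15 min with substrate at room temperature.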
Pf growth 96h = inhibits malaria parasite growth, 96 h; P. falciparum luciferase reporter growth, 96 h; Potency, µM (series often up to 28.7 µM), without a hit: at the highest dose activity change, negative = inhibition, hits mostly inhibitors; 6.9% of 320,000 active; further: potency means the concentration at half of the fitted maximal effect; on the % scale 0 is the no-effect control and ±100 the full control effect
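96 h incubation, 37 C, 5% CO2, of luciferase-reporter P. falciparum-infected RBCs (2% hematocrit, 0.05% parasitemia final) with test compounds; endpoint luminescence.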
Shiga inhibitor = blocks Shiga toxin action in Vero cells | AID 2315 | Vero cells, Shiga toxin protein synthesis inhibition reporter | inhibition, % at 38.7 µM | 9.2% of 290,000 active; in the data active means inhibition mostly above about 28%, no sharp cut-off; inactive means mostly below about 43%; further: 0% is about no effect
An asterisk follows results filed as active; i = inactive; ? = inconclusive; · = no result shown; [ ] = another dose, or the depositor's remark. Most compounds without a hit are left out; they make up all but 21% or so of the library. Unless noted, the call rests on the fitted dose curve; in most records, active means well fitted inhibition curve with a large enough effect; inconclusive means small, poorly fitted or top-dose-only effect, or another doubt; inactive means no such curve, though single readings can be large or run the other way.

SMILES	Pf growth 48h	Cycloheximide cs	HCMV antiviral	HCV inh	Pf growth 96h	Shiga inhibitor
COc1ccc(-c2nc(-c3cccc(C(F)(F)F)c3)no2)cc1OC	·	-4	-25	-18%	?	-10
O=C(O)C1C2CCC(C2)C1C(=O)NCCc1cccc(Cl)c1 (stereo not drawn)	-1%	2	8	19%	?	15
O=C(NCc1nnc(SCc2ccc(F)cc2)n1-c1ccccc1)C12CC3CC(CC(C3)C1)C2	9.3µM*	-9	46	-27%	?	-7
Clc1ccc(CN2C3=NCCCN3c3ccccc32)c(Cl)c1	?	-3	·	?	1µM*	-5
CCN(CC)C(=O)c1sc2nc(-c3cccs3)cc(-c3ccc(Cl)cc3)c2c1N	?	-2	-33	?	7.4µM*	18
O=C(Nc1ccccc1N1CCOCC1)c1cccnc1	8%	-1	1	5%	33%	32
O=C(Nc1cccnc1)OC1CCCC1	60%	22*	96	1%	30%	40
C[C@@H](c1ccccc1)N1C[C@@H](COCc2ccccc2)Oc2cc(N3CCC[C@H]3CO)ccc2S1(=O)=O	·	·	-23	·	·	·
COc1ccc(C2=NN(c3ccccc3)C(c3cn(CCC(=O)O)nc3-c3ccccc3)C2)cc1 (stereo not drawn)	-11%	12	0	6%	-16%	30
Cn1nnnc1SCCCNCc1ccccc1OCc1ccccc1F	·	·	-36	·	·	·
C/C(=N\OC(=O)c1ccc(Cl)cc1)c1sc(-c2ccccc2)nc1C	204%	19	91	1%	204%	22
CC1CCN(S(=O)(=O)c2ccc3c(c2)oc(=O)n3CC(=O)NCc2ccc3c(c2)OCO3)CC1	·	-10	-7	?	?	-18
CC(=O)/C=C/c1ccccc1	·	·	-28	10%	·	·
CCn1c(=N)n(CC(O)COc2cccc(C)c2)c2ccccc21 (stereo not drawn)	?	-5	10	?	?	1
CC(=O)c1ccc(NS(=O)(=O)c2cc3c(cc2C)N(C)CCO3)cc1	15%	-1	-31	-9%	25%	-7
CCOC(=O)C1(CC2CCCCO2)CCN(S(=O)(=O)c2ccsc2)CC1 (stereo not drawn)	-11%	13*	44	8%	-17%	23
N#Cc1cc2c(nc1SCC(=O)O)CCCC2	19%	3	-20	0%	-16%	-19
COC(=O)c1ccc2c(c1)C(C)(C)C(/C=C/c1ccc(OC)c(OC)c1OC)=[N+]2C	2.3µM*	-11	-105*	10µM*	2.3µM*	-28
Cc1ccccc1Nc1nc2ccccc2s1	125%	66*	-6	-5%	134%	135*
Cc1ccccc1OCCNc1cc(N2CCCCC2)ccc1[N+](=O)[O-]	?	-2	-28	14µM*	?	10
COC(=O)c1cc(NC(=O)c2cccc(Cl)c2)c(=O)oc1/C=C/Nc1cc(C)cc(C)c1	i	16	·	·	44%	57*
COc1ccc(-c2cc3ccccc3cn2)cc1	160%	·	131	?	314%	·
CCNc1nc(CN2CCCCC2)nc2scc(-c3ccccc3)c12	0%	-3	-95*	10µM*	-4%	-9
O=C(NCc1cccs1)c1ccccc1C(=O)NCc1cccs1	11%	-1	4	16%	-18%	-7
COc1cc(C(=O)Nc2cccc(-c3nc4cc(C)ccc4o3)c2)cc(OC)c1OC	5%	17*	20	?	-6%	81*
SMILES	Pf growth 48h	Cycloheximide cs	HCMV antiviral	HCV inh	Pf growth 96h	Shiga inhibitor
O=c1c2[nH]c3ccc(F)cc3c2nc2n1CCCS2	54%	25*	46	?	-1%	54*
Cc1ccc(C(=O)N2CCC(N3CCC(C(=O)N4CCOCC4)CC3)CC2)cc1C	?	-1	-20	5%	?	-5
CCOC(=O)c1cc(-c2ccccc2)sc1NC(=O)C(C)Sc1nnnn1C (stereo not drawn)	?	-3	25	?	10µM*	-5
CCCCSc1ccc(NC(=O)c2cccnc2)cc1	-14%	14*	2	2%	·	35
CCOC(=O)NNC1CC(=O)N(c2ccccc2)C1=O (stereo not drawn)	28%	-2	-3	9%	38%	-26
CN1C(CC(=O)c2ccccc2)CCCC1CC(O)c1ccccc1 (stereo not drawn)	?	14	-14	-27%	·	-1
CSc1ccccc1NC(=O)CN1C(=O)C2CC=CCC2C1=O (stereo not drawn)	34%	·	15	-7%	-8%	·
COc1ccccc1CCNC(=O)C(=O)NCC(c1ccco1)S(=O)(=O)c1ccccc1 (stereo not drawn)	·	·	-32	·	·	·
COc1ccc(CNC(=O)c2ccc(N(C)S(=O)(=O)c3ccc(C)cc3)cc2)cc1	?	-2	27	4.5µM*	0%	-8
CC(NC(=O)c1ccccc1)C(=O)NC1CCCc2ccccc21 (stereo not drawn)	1%	·	3	6%	16%	·
CC(C)(Cc1ccccc1)/[N+]([O-])=C\c1ccccc1	-7%	·	?	-1%	62%	·
O=C(O)c1ccc(-c2ccc(OS(=O)(=O)c3ccccc3F)cc2)cc1	41%	19*	37	40%	23%	65*
O=C(O)CC1(CC(=O)Nc2cccc(C(=O)O)c2)CCCC1	56%	2	-102*	1%	10%	26
CC(=O)NCCc1nc2cc(NC(=O)Nc3ccccc3)ccc2n1C	126%	1	-5	7%	182%	4
CCOC(=O)c1cc2sccc2n1CC(=O)N1CCCc2ccccc21	?	13	24	-29%	52%	28
COCC(=O)NCCc1nc(-c2ccccc2)cs1	9%	-3	-29	-18%	92%	-40
CCOc1cc(C(=O)Nc2ccc(S(=O)(=O)Nc3cc(OC)nc(OC)n3)cc2)cc(OCC)c1OCC	·	·	20	·	·	·
CC(=O)NCCOC(=O)c1nn(Cc2ccccc2)c(=O)c2ccccc12	2%	-5	-10	-6%	3%	-4
COc1ccc(-c2cc3ncc(-c4ccccc4)c(N)n3n2)cc1	211%	36*	79	?	-48%	61*
